# Experimental data from the supplement of paper PMC11417369.
# The full ranking holds about 25,000 sequences; the median of “ln(normalized median fluorescence intensity)” is about 9.3, and the highest 2% start at about 10. The full list was thinned out, with the highest values kept by preference.
# Tested on: PF3D7_0420300 AP2 domain 1 (GST-tagged)
# Experiment: gcPBM binding intensity (ln(normalized median fluorescence intensity)); higher = stronger DNA binding
# Method in brief: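 Using an Agilent 4 × 180k array, primer-extended double-stranded 36-bp intergenic genomic probes and negative controls were exposed for 1 h to GST-fused P. falciparum DNA-binding domains expressed in E. coli. Binding was carried out in 1× PBS with 1% milk, 0.2 mg/ml BSA, 0.5% salmon testes DNA and 0.03% Triton X-100, and protein was detected with Alexa488 anti-GST antibody and a 488 nm scan. Binding intensity is the highest Masliner-normalised natural-log median intensity across replicate spots of either probe orientation.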
row,Sequence,gcPBM binding intensity (ln)
1,AAACAAAAAATATATACACACTAAACATAAAAAAAA [CACACA_site4185],9.83
2,AAAAAACACAGACACACACACATATACATACATACA [CACACA_site2666],10.2
3,ATATATATTTTATACGCATGTAATTATTATGTGGTC [TGCATGCA_site45],9.29
4,CTATATGTATAAAGTTGTACAGTTTTTCAAAGTTAA [XGTACX_site6652],9.03
5,TATAAATAGAGGAAGCGTACATATATATATATATAT [XGTACX_site4993],9.34
6,AACAACTATTACTGCACACATTCTTACACTATATAA [CACACA_site654],9.75
7,TGTTTCTTATTTTTTTCACACACTAAACATTTCAAA [CACACA_site2218],9.62
8,TACACCCACCAACACACACACACACTAATAAAAAAA [CACACA_site8060],10.1
9,AGTATAAATATATTATGTACATATATATTATACTTA [XGTACX_site2623],9.09
10,AAAACTTTTTTAACAGAAAAATAGGGATACAATATA [CACACA_negctrl_site1708],9.35
11,TTTTTTATAGTACATTACCAAAAAAAAAAAAAAAAA [GTGCAC_negctrl_site549],8.32
12,GTAATATCAATATAAAGTACACACTATAGTATGTAT [XGTACX_site4714],9.52
13,ATATAATGATGGAAAAGAAAAGAAATAAAAAAAAAA [CACACA_negctrl_site1170],9.21
14,CACAGACACGGACACACACACACACCGATATATATA [CACACA_site4353],10.3
15,AAAAAAAAAAAAAAAAGTACGTATCAAAGCATCAAA [XGTACX_site880],9.42
16,CCATAAAACTATAATACACACATATAGATTAACATA [CACACA_site7849],9.7
17,TATATATATATTTATACACACACATATATTTATATA [CACACA_site8054],9.59
18,ATAAATATAGGACACACACACATATTATATATATAT [CACACA_site5658],10.1
19,TACACAAATATATACATACACACATATATACGCATA [CACACA_site394],9.79
20,TTTATCCTTCTTTTGAGTACTCAAAGAGACCTATAA [XGTACX_site8050],8.83
21,AATGCCTTGTTGAGGTGTACTGAATGTTATTTTAAT [XGTACX_site3255],9.19
22,AATAAAAAGAAACACACACACACACCCATATATATA [CACACA_site3589],10.2

row,Sequence,gcPBM binding intensity (ln)
1,GGTGTATGTTAAAGGAGTACATATATATATATATAT [XGTACX_site7727],9.3
2,CAAAAGAAGGTAAACACACACACACCCATACAAAAA [CACACA_site3765],10.1
3,GTATATAGTATGTAGAGTACTAATTTCCATATGTTC [XGTACX_site7816],9.25
4,AAAAATAAAGGATATACACACTAATTATATATATAT [CACACA_site5550],9.51
5,AAAAAAAAAAAACACACACACACATACACATACATA [CACACA_site2858],10.2
6,ATTTTTTGGAAAAGAAGTACAATGGATTTATACGTT [XGTACX_site891],9.09
7,ATATAAGAAAAGCACACACACACAAAAAAAAAAAAA [CACACA_site2827],10.1
8,AAAAAAAAAAGACACACACACATATTTATTTATATA [CACACA_site6484],9.93
9,AATAATATTAATAAAAGTACATGTGTAATATATATA [XGTACX_site5922],9.51
10,TAAATAAATTTATACACACACACACCGATATATATA [CACACA_site4622],10.1
11,TATATAAATAGACACACACACACATATAAATAAATA [CACACA_site7855],10.2
12,ATTTATAAAACAGGCACACATATAATAAATTTTATA [CACACA_site2600],9.54
13,CTATTTCAGAAACACACACACACAAACAAACATATA [CACACA_site978],9.93
14,AAAAAAAACACGCGCACACACACACCCACAGACACA [CACACA_site5253],9.92
15,TGAACACGCACAAATACACACAAAAAAAATAAATAA [CACACA_site6257],9.63
16,CATACATACGGACACACACACATATATATATATATA [CACACA_site5598],9.97
17,AAAAAAAAAAAAAACACACACATATATATATATATA [CACACA_site1891],9.55
18,AAAAAAAAAAAAAACACACACACACGCAAATACATA [CACACA_site6474],10.2
19,TTCTTACATGAGTGTACACACTTTTTTTCAGAAAAT [CACACA_site4215],9.19
20,TAATAATAGAGACACACACACATAGACATATAAATA [CACACA_site6729],10.2
21,AAAAAAATAAAACACACACACAAAAAAATAAAAATA [CACACA_site465],10.2
22,TATAAATAGAGACACACACACATATAAATAAATATT [CACACA_site7854],10.1
